According to PubChem BioAssay (Tox21):
Records with an inconclusive call do not appear. Calls of active or inactive are those of the source. Unless noted, calls come from the whole dose curve; as a rule, active = well fitted curve in the direction sought with a large enough effect in the repeat runs; inconclusive = weak or mixed curves; inactive = no such curve, though single readings can be large; an effect the other way counts as inactive or inconclusive.

Assays:
[1] = qHTS assay to identify small molecule antagonists of the thyroid receptor (TR) signaling pathway - cell viability counter screen (AID 743064); note: nearly all actives have a fitted effect of over 50% in size
Procedure, shortened: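 Viability of T3-stimulated (1 nM final) GH3.TRE-Luc cells is measured by CellTiter-Fluor fluorescence after 23.5 h compound exposure at 37 °C plus 30 min reagent incubation.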

[2] = qHTS assay to identify small molecule antagonists of the thyroid receptor (TR) signaling pathway (AID 743065); note: series mostly up to about 70 µM; nearly all actives have a fitted effect of over 55% in size
Procedure, shortened: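 Antagonism measured as loss of luciferase signal in GH3 cells stably carrying a TRE-luciferase reporter, co-treated with compound and T3 (1 nM final) for 23.5 h at 37 C. Viability was read in the same well by CellTiter-Fluor.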

[3] = test system: thyroid hormone receptor (rat, GH3 cells); assay: qHTS assay to identify small molecule agonists of the thyroid receptor (TR) signaling pathway (AID 743066; calls by dose curve)
[4] = target: Estrogen receptor (Homo sapiens) (UniProt P03372); assay: qHTS assay to identify small molecule antagonists of the estrogen receptor alpha (ER-alpha) signaling pathway (AID 743069; active = well fitted curve in the direction sought with a large enough effect in the signal ratio in the repeat runs, not every such curve was filed as active; the % refers to the signal ratio)
Procedure, shortened: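 ER-alpha-UAS-bla GripTite HEK293 line; 2% charcoal-stripped FBS overnight; plated, 4 hr 37C/5% CO2; cpd in DMSO + 17beta-estradiol, 18 hr 37C; LiveBLAzer B/G FRET substrate 2 hr RT; fluorescence intensity.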

[5] = qHTS assay to identify small molecule antagonists of the estrogen receptor alpha (ER-alpha) signaling pathway - cell viability counter screen (AID 743074; calls by dose curve;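 note: HEK293 cells carrying ER-alpha-UAS-bla reporter stimulated with 17beta-estradiol; nearly all actives have a fitted effect of over 45% in size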)
[6] = target: Estrogen receptor (Homo sapiens) (UniProt P03372); assay: qHTS assay to identify small molecule agonists of the estrogen receptor alpha (ER-alpha) signaling pathway (AID 743075; calls by dose curve;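 note: HEK293 GripTite cells with ER-alpha and UAS-driven beta-lactamase reporter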)
[7] = target: Estrogen receptor (Homo sapiens) (UniProt P03372); assay: qHTS assay to identify small molecule agonists of the estrogen receptor alpha (ER-alpha) signaling pathway using the BG1 cell line (AID 743079); note: nearly all actives have a fitted effect of over 20% in size
[8] = qHTS assay to identify small molecule antagonists of the estrogen receptor alpha (ER-alpha) signaling pathway using the BG1 cell line (AID 743080; calls by dose curve;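 note: BG1 cells stimulated with 17beta-estradiol alongside compound; series mostly up to about 70 µM; nearly all actives have a fitted effect of over 25% in size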)
Procedure, shortened: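 BG1Luc4E2, endogenous ER-alpha, 4xERE-luc; 5 d charcoal-stripped FBS, phenol red free; 24 h plating; cpd + 17beta-estradiol 21.5 h, 37 C/5% CO2; CellTiter-Fluor viability 30 min, then ONE-Glo luciferase 30 min RT.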

[9] = qHTS assay to identify small molecule antagonists of the estrogen receptor alpha (ER-alpha) signaling pathway using the BG1 cell line - cell viability counter screen (AID 743081);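 note: compound given together with 17beta-estradiol as the ER stimulus; series mostly up to about 70 µM; nearly all actives have a fitted effect of over 45% in size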
[10] = target: Aromatase (Homo sapiens) (UniProt P11511); assay: qHTS assay to identify aromatase inhibitors (AID 743083); note: series mostly up to about 70 µM; nearly all actives have a fitted effect of over 55% in size
[11] = qHTS assay to identify aromatase inhibitors - cell viability counter screen (AID 743084);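 note: cells stimulated with testosterone during compound exposure; nearly all actives have a fitted effect of over 55% in size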
[12] = target: Aryl hydrocarbon receptor (Homo sapiens) (UniProt P35869); assay: qHTS assay to identify small molecule that activate the aryl hydrocarbon receptor (AhR) signaling pathway (AID 743085);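 note: HG2L7.5c1 human HepG2 liver cells with stably integrated DRE-driven firefly reporter; series mostly up to about 70 µM; nearly all actives have a fitted effect of over 15% in size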
Procedure, shortened: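 A multiplexed format paired cell viability (CellTiter-Fluor fluorescence) with AhR-dependent luciferase output (ONE-Glo luminescence) in the same wells of HepG2 DRE-luc cells after 24 h compound exposure at 37C.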

[13] = qHTS assay to identify small molecule that activate the aryl hydrocarbon receptor (AhR) signaling pathway - cell viability counter screen (AID 743086);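 note: HepG2 liver cells carrying the AhR DRE luciferase reporter; series mostly up to about 70 µM; nearly all actives have a fitted effect of over 45% in size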
Procedure, shortened: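 Cytotoxicity counter screen: CellTiter-Fluor signal (30 min, 37 C) in 4000 HepG2 cells/well carrying the DRE-luciferase reporter, following 24 h compound exposure at 37 C.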

[14] = target: Peroxisome proliferator-activated receptor gamma (Homo sapiens) (UniProt P37231); assay: qHTS assay to identify small molecule agonists of the peroxisome proliferator-activated receptor gamma (PPARg) signaling pathway (AID 743094; active = well fitted activation curve with a large enough effect in the signal ratio in the repeat runs, not every such curve was filed as active; the % refers to the signal ratio)
Procedure, shortened: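 GeneBLAzer PPARg UAS-bla HEK293H cells carrying a stably integrated beta-lactamase reporter were pre-incubated 5 h at 37C, then exposed to compounds in DMSO for 17 h at 37C; LiveBLAzer B/G FRET substrate was added for 1 h at room temperature and fluorescence read.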

[15] = target: Peroxisome proliferator-activated receptor gamma (Homo sapiens) (UniProt P37231); assay: qHTS assay to identify small molecule antagonists of the peroxisome proliferator-activated receptor gamma (PPARg) signaling pathway (AID 743191; calls by dose curve; note: series mostly up to about 63 µM; nearly all actives have a fitted effect of over 30% in size)
Procedure, shortened: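 Beta-lactamase reporter under UAS control in HEK293H PPARg-bla cells; compound treatment 17 h at 37C. Read-out: fluorescence intensity after 1 h room-temperature incubation with LiveBLAzer B/G FRET substrate.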

[16] = qHTS assay to identify small molecule antagonists of the peroxisome proliferator-activated receptor gamma (PPARg) signaling pathway - cell viability counter screen (AID 743194); note: nearly all actives have a fitted effect of over 55% in size
Procedure, shortened: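 Viability was measured as CellTiter-Glo luminescence in GeneBLAzer PPARg UAS-bla HEK293H cells. These cells had been exposed 17 h at 37 C to compounds together with rosiglitazone at 50 nM final, with the beta-lactamase readout taken in the same wells.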

[17] = qHTS assay for small molecule agonists of the antioxidant response element (ARE) signaling pathway (AID 743202; active = well fitted activation curve with a large enough effect in the signal ratio in the repeat runs, not every such curve was filed as active; the % refers to the signal ratio)
Procedure, shortened: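 Quantitative high-throughput format in HepG2 cells bearing an integrated ARE-beta-lactamase reporter. Compound exposure lasted 16 h at 37 C, and fluorescence was read 2 h after adding LiveBLAzer B/G substrate at room temperature.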

[18] = qHTS assay for small molecule activators of the heat shock response signaling pathway - cell viability counter screen (AID 743209); note: nearly all actives have a fitted effect of over 50% in size
Procedure, shortened: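 CellSensor HSE-bla HeLa cells, plated overnight at 37 C/5% CO2, were exposed to compounds in DMSO for 5 h at 37 C. Viability was then read in the same wells by CellTiter-Glo luminescence after 30 min at room temperature.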

[19] = qHTS assay for small molecule activators of the heat shock response signaling pathway (AID 743210; active = well fitted activation curve with a large enough effect in the signal ratio in the repeat runs, with a control signal flat, not every such curve was filed as active; the % refers to the signal ratio;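 note: HeLa cells with beta-lactamase reporter driven by heat shock elements; series mostly up to about 63 µM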)
Procedure, shortened: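 HeLa HSE-bla cells, overnight plating; cpd in DMSO 5 h, 37 C; LiveBLAzer B/G FRET substrate 2.5 h RT; fluorescence intensity read.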

[20] = qHTS assay for small molecule agonists of the antioxidant response element (ARE) signaling pathway - cell viability counter screen (AID 743203; calls by dose curve; note: nearly all actives have a fitted effect of over 55% in size)
Procedure, shortened: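 CellSensor ARE-bla HepG2 cells, 2,000 per well, rested 5 hrs at 37C/5% CO2, then exposed to compound in DMSO for 16 hrs; viability read as CellTiter-Glo luminescence after 30 min at room temperature, in the reporter wells.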

Measured: Potency

Chain of Aryl hydrocarbon receptor (Homo sapiens) (P35869 whole entry, looked up): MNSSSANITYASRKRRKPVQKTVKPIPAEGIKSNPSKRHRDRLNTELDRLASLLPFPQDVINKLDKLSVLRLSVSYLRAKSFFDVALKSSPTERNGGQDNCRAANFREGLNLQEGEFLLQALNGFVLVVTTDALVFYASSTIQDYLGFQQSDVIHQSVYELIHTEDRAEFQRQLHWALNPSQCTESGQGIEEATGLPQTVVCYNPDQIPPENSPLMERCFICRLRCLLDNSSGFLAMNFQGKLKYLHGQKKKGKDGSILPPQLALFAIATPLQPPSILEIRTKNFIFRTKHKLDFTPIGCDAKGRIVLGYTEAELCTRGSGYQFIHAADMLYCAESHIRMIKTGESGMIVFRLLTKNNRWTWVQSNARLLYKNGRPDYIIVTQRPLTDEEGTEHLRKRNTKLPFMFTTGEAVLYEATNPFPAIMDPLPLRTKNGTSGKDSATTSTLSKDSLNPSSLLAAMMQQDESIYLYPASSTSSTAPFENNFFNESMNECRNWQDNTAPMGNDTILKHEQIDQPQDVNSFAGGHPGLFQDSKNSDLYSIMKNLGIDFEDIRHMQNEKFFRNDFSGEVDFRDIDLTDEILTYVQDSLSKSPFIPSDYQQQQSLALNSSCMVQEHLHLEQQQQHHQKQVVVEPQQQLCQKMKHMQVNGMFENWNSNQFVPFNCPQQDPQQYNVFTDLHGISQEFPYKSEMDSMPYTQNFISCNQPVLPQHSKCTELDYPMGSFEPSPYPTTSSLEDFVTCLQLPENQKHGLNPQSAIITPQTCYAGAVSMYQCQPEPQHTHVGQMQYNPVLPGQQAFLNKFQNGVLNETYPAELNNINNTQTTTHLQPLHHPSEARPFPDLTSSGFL
Chain of Estrogen receptor (Homo sapiens) (P03372 whole entry, looked up): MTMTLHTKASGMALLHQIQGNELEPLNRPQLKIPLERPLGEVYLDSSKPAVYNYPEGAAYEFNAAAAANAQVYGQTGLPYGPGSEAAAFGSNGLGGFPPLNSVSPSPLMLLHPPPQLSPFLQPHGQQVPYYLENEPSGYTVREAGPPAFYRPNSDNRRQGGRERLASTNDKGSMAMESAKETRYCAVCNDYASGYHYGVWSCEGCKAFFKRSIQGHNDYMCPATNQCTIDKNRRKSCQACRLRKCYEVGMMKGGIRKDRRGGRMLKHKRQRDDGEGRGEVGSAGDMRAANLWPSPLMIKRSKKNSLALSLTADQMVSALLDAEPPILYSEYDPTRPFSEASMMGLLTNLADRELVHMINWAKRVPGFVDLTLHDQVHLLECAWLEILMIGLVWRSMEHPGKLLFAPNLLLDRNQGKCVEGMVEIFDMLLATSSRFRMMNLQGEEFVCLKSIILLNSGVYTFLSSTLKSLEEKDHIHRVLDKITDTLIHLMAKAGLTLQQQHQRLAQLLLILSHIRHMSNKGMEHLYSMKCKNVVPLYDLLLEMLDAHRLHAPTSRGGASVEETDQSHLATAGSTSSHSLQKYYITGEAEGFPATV
Chain of Aromatase (Homo sapiens) (P11511 whole entry, looked up): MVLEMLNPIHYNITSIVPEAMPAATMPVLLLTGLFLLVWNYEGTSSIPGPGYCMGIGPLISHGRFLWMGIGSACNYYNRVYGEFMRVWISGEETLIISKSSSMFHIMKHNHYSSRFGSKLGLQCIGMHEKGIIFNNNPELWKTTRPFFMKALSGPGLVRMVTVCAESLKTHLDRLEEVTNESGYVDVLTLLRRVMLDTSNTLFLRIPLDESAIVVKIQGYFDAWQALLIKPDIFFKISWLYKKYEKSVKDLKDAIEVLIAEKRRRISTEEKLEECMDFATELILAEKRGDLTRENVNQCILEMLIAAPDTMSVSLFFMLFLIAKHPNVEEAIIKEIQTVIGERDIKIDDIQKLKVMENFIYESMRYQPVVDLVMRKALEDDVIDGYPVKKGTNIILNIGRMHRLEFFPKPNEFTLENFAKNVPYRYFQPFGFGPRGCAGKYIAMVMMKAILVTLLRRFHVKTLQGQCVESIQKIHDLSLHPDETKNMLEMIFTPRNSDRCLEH
Chain of Peroxisome proliferator-activated receptor gamma (Homo sapiens) (P37231 whole entry, looked up): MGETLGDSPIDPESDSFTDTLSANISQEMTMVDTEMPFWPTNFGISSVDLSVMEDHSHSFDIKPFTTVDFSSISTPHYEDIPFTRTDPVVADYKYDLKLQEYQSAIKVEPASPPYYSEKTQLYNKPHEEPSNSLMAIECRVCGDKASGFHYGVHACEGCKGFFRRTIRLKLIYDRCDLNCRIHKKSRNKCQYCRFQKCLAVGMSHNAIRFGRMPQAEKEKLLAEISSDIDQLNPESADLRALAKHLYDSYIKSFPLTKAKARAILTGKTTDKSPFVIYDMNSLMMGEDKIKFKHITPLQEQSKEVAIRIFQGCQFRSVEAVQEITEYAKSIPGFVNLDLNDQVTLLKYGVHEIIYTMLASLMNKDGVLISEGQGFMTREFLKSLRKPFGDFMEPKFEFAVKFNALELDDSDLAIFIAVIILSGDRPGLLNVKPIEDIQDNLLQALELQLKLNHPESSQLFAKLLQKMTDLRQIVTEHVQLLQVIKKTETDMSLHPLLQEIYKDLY

O=C1C=CCCC1
not listed: [20]
inactive: all other assays above

C=CC(=O)OCCCCCCCCCC
not listed: [20]
inactive: all other assays above

CCCCCC1CCC(=O)O1 (stereo not given)
not listed: [12] | [14] | [16]
inactive: all other assays above

CCCC1CCCC(=O)O1 (stereo not given)
not listed: [14] | [19]
inactive: all other assays above

O=C(OCCOCCOCCOC(=O)c1ccccc1)c1ccccc1
not listed: [14]
inactive: all other assays above

C=CC(=O)NC(C)(C)C
not listed: [14]
inactive: all other assays above

CCCCCCOC(=O)c1ccccc1
not listed: [17]
inactive: all other assays above

CC(C)CCCCCOC(=O)CS
not listed: [10] | [14] | [17] | [18]
inactive: all other assays above

Cc1c(N=C=O)cccc1N=C=O
not listed: [14] | [19]
inactive: all other assays above

Cc1nc(C)c(C)nc1C
not listed: [12] | [16] | [17] | [20]
inactive: all other assays above

Cc1ccc(NC=O)c(C)c1
not listed: [15]
inactive: all other assays above

CCCC1CCOC(C)S1 (stereo not given)
not listed: [20]
inactive: all other assays above

O=C(O)CCc1nc2ccccc2[nH]1
not listed: [14] | [15] | [17]
inactive: all other assays above

CCCCOC(=O)CC#N
not listed: [17] | [19]
inactive: all other assays above

C/C(=C(\CCO)SS/C(CCO)=C(\C)N(C=O)Cc1cnc(C)nc1N)N(C=O)Cc1cnc(C)nc1N
not listed: [14] | [17] | [19]
inactive: all other assays above
